Laboratory results published in PMC5540273 (PLoS ONE, 2017).

Experiments:
Settings in all cases: concentration: 1 μM, replicates: in singlicate; n = 1
NEK4 = system: NEK4
NEK5 = system: NEK5
NEK6 = system: NEK6
NEK7 = system: NEK7
NEK9 = system: NEK9
NIK = system: T1, NIK
T1 construct: gene MAP3K14

NIM1 = system: T2, NIM1
T2 construct: gene MGC42105

NLK = system: NLK
OSR1 = system: T3, OSR1
T3 construct: gene OXSR1

PAK1 = system: PAK1
PAK2 = system: PAK2
PAK3 = system: PAK3
PAK4 = system: PAK4
PAK6 = system: PAK6
PAK7 = system: PAK7
PCTK1 = system: T4, PCTK1
T4 construct: gene CDK16

PCTK2 = system: T5, PCTK2
T5 construct: gene CDK17

PCTK3 = system: T6, PCTK3
T6 construct: gene CDK18

PDGFRA = system: PDGFRA
PDGFRB = system: PDGFRB
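Note: KINOMEscan kinase panel screen.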

SMILES | %Inh (NEK4) [%] | %Inh (NEK5) [%] | %Inh (NEK6) [%] | %Inh (NEK7) [%] | %Inh (NEK9) [%] | %Inh (NIK) [%] | %Inh (NIM1) [%] | %Inh (NLK) [%] | %Inh (OSR1) [%] | %Inh (PAK1) [%] | %Inh (PAK2) [%] | %Inh (PAK3) [%] | %Inh (PAK4) [%] | %Inh (PAK6) [%] | %Inh (PAK7) [%] | %Inh (PCTK1) [%] | %Inh (PCTK2) [%] | %Inh (PCTK3) [%] | %Inh (PDGFRA) [%] | %Inh (PDGFRB) [%]
CCC(=O)c1c(-c2ccccc2)c2cc(Cl)ccc2c(=O)n1Cc1cc(C(=O)NC2CC2)n(C)n1 | 16 | 0 | 8 | 0 | 0 | 0 | 1 | 0 | 0 | 20 | 16 | 11 | 0 | 4 | 0 | 1 | 6 | 0 | 15 | 77
CCC(=O)c1c(-c2ccccc2)c2cc(Cl)ccc2c(=O)n1Cc1cc(S(C)(=O)=O)n(CC(F)F)n1 | 0 | 0 | 0 | 0 | 0 | 0 | 0 | 0 | 0 | 0 | 0 | 0 | 0 | 0 | 0 | 0 | 4 | 0 | 0 | 0
Cl.NS(=O)(=O)c1cccc(Nc2cc(-c3ccc(F)cc3)n[nH]2)c1 [GW824645] | 0 | 0 | 0 | 0 | 0 | 45 | 3 | 0 | 0 | 4 | 26 | 0 | 0 | 4 | 0 | 0 | 13 | 5 | 75 | 96.1
Cc1nnc(-c2ccc(C)c(-c3ccc(C(=O)O)cc3)c2)o1 [GW608005] | 14 | 2 | 0 | 5 | 2 | 26 | 13 | 0 | 2 | 8 | 9 | 0 | 0 | 0 | 0 | 0 | 0 | 2 | 0 | 4
COc1ccc(-c2cc3c(C)nc(N)nc3n([C@H]3CC[C@H](OCCO)CC3)c2=O)cn1 | 0 | 0 | 22 | 0 | 0 | 0 | 21 | 0 | 0 | 0 | 1 | 0 | 0 | 0 | 0 | 0 | 3 | 0 | 0 | 1
COc1cccc(C2=C(N(C)c3ccccc3)C(=O)NC2=O)c1 [SB-334865] | 0 | 0 | 0 | 0 | 0 | 100 | 21 | 29 | 0 | 1 | 0 | 1 | 0 | 0 | 0 | 0 | 0 | 0 | 0 | 7
Cc1c(Cn2c(C)nn3c(=O)cc(N4CCO[C@H](C)C4)nc23)cccc1C(F)(F)F [GSK2373690] | 31 | 0 | 1 | 0 | 0 | 2 | 0 | 27 | 22 | 0 | 3 | 7 | 0 | 0 | 0 | 0 | 0 | 26 | 0 | 14
Nc1ncnc2c1ncn2-c1cccc2ccccc12 [SKF-97184] | 0 | 0 | 0 | 0 | 0 | 2 | 13 | 0 | 0 | 3 | 56 | 0 | 0 | 0 | 0 | 0 | 100 | 10 | 0 | 7
C[C@@H]1CC[C@H](C(=O)NC2CCCCC2)CN1c1cc(-c2ccc3c(N)n[nH]c3c2)nc(N)n1 [GSK2291363] | 18 | 22 | 26 | 0 | 25 | 32 | 14 | 7 | 17 | 15 | 17 | 0 | 0 | 3 | 17 | 2 | 10 | 32 | 0 | 34
CC(C)(C)c1ccc(C(=O)Nc2cn3cc(-c4ccccc4)ccc3n2)cc1 | 0 | 0 | 0 | 0 | 0 | 0 | 19 | 0 | 0 | 0 | 0 | 8 | 1 | 0 | 6 | 0 | 0 | 0 | 41 | 93
Cc1ccc(Oc2ccc(Nc3ncnc4cc[nH]c34)cc2C)cn1 | 3 | 0 | 17 | 10 | 5 | 0 | 58 | 0 | 0 | 37 | 37 | 4 | 25 | 27 | 0 | 0 | 8 | 2 | 49 | 21
O=C(Nc1n[nH]c2nc(-c3ccccc3)c(Cl)cc12)C1CC1 [SB-734909] | 23 | 11 | 0 | 0 | 2 | 13 | 6 | 11 | 0 | 0 | 0 | 23 | 0 | 0 | 7 | 0 | 0 | 30 | 46 | 97
Cc1ccccc1COc1cc(-n2cnc3cc(Cl)ccc32)sc1C(N)=O [GW813349] | 0 | 6 | 0 | 4 | 0 | 9 | 5 | 0 | 0 | 0 | 0 | 0 | 0 | 1 | 0 | 15 | 0 | 0 | 1 | 0
CN1C(=O)C(Nc2ccccc2)=C(c2ccccc2)C1=O [SB-300079] | 0 | 0 | 0 | 0 | 0 | 32 | 19 | 0 | 0 | 0 | 0 | 0 | 0 | 0 | 0 | 0 | 0 | 12 | 0 | 24
CN(C)c1cc(-c2ccc3c(N)n[nH]c3c2)nc(N)n1 [GSK2219329] | 0 | 2 | 0 | 0 | 0 | 0 | 21 | 1 | 0 | 9 | 0 | 0 | 0 | 0 | 15 | 0 | 0 | 0 | 0 | 9
Nc1n[nH]c2ncc(-c3ccccc3)cc12 [SB-517081] | 26 | 9 | 0 | 0 | 7 | 0 | 28 | 13 | 0 | 7 | 17 | 0 | 0 | 0 | 0 | 3 | 0 | 31 | 51 | 97.3
Cc1nnc(-c2ccc3ncn(-c4ccc(S(C)=O)cc4)c3c2)o1 (stereo not drawn) | 0 | 0 | 17 | 2 | 13 | 3 | 0 | 0 | 0 | 8 | 14 | 0 | 2 | 4 | 2 | 0 | 0 | 14 | 17 | 30
O=c1cc(N2CCOCC2)nc2n(Cc3ccc(F)c(Cl)c3)ccn12 [GSK2297099] | 0 | 9 | 0 | 61 | 64 | 0 | 17 | 14 | 6 | 5 | 5 | 0 | 0 | 13 | 11 | 6 | 10 | 2 | 7 | 17
COc1cc2ncn(-c3cc(OCc4ccc(S(C)(=O)=O)cc4)c(C(N)=O)s3)c2cc1OC [GW869979] | 14 | 20 | 1 | 0 | 0 | 7 | 45 | 4 | 25 | 0 | 0 | 0 | 0 | 0 | 0 | 19 | 0 | 26 | 30 | 11
O=C(Nc1n[nH]c2nc(-c3ccccc3)c(Br)cc12)C1CC1 [SB-708998] | 3 | 2 | 0 | 0 | 3 | 31 | 9 | 33 | 11 | 10 | 10 | 9 | 0 | 0 | 0 | 0 | 0 | 0 | 20 | 93.7
FC(F)(F)c1ccc(-c2ncn(CCCN3CCOCC3)c2-c2ccncc2)cc1 [SB-217780] | 0 | 9 | 0 | 10 | 33 | 0 | 26 | 35 | 5 | 20 | 34 | 12 | 21 | 17 | 0 | 10 | 0 | 20 | 34 | 32
